Hits are enriched below; roughly 0.42% of the tested compounds scored in any of these assays.
CatB block – human cathepsin B inhibition. P07858. purified cathepsin B, fluorogenic substrate, fluorescence. 63,000 tested, 0.1% active. inhibition, %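 (tested at 10 µM)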; in the data active = inhibition above about 21%;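 also: 0% = enzyme with no compound and 100% = no enzyme blank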
CatB mixtures – human cathepsin B inhibition by mixtures; 62,000 tested, 0.06% active; Purified cathepsin B, AMC dipeptide fluorescence, compound mixtures; inhibition, %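 (ten-compound pools at 5 µM per compound and 50 µM total)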; P07858; AID 488; in the data active = inhibition above about 22%, passing the limit was not always enough;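 also: 0% = enzyme without compound and 100% = no enzyme blank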
CatL inh – inhibitors of human cathepsin L; purified cathepsin L, fluorogenic substrate, fluorescence; inhibition, %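 (tested at 10 µM)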; 58,000 tested, 0.17% active; AID 460; in the data active = inhibition above about 45%;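 also: 0% = enzyme with no compound and 100% = no enzyme blank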
Target sequence (P07711 114-288 limits assumed): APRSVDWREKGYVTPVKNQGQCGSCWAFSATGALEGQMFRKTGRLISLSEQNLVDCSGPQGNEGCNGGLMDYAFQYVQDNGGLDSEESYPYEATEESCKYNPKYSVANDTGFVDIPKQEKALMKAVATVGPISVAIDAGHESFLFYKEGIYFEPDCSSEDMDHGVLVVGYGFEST
Target sequence (P07711 292-333 limits assumed): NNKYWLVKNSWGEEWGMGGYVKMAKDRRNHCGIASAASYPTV
CatS inh – blocks human cathepsin S protease activity. P25774. 62,000 tested, 0.06% active. AID 501. recombinant cathepsin S, AMC dipeptide fluorescence, pooled mixtures. inhibition, %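 (tested at 5 µM per compound within 10-compound mixtures)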; in the data active = inhibition above about 32%, passing the limit was not always enough;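 also: 0% = enzyme without compound and 100% = blank without enzyme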
WNV protease inh – inhibitors of West Nile virus NS2B-NS3 protease | AID 577 | 65,000 tested, 0.18% active | z-score (concentration not given with the values) | P06935 | WNV NS2B-NS3 protease, fluorogenic substrate Ex360/Em465; active compounds read low; in the data active = z-score below about -3
Target sequence (P06935 1371-1501 limits assumed): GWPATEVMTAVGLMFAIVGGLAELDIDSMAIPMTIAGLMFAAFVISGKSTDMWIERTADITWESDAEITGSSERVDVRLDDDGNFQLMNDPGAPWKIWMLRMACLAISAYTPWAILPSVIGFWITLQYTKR
Target sequence (P06935 1502-1679 limits assumed): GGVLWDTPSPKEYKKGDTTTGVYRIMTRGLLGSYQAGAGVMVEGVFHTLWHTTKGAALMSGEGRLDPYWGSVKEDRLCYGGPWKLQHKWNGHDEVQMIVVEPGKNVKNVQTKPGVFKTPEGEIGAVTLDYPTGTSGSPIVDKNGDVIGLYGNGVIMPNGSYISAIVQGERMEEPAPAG
* hit, by the source's call; / = no result shown.

SMILES | CatB block | CatB mixtures | CatL inh | CatS inh | WNV protease inh
CCOC(=O)Cc1csc(NS(=O)(=O)c2ccc3c4c(cccc24)C(=O)N3CC)n1 | 5.0 | -0.7 | 1.8 | 55.2* | -0.34
COc1ccc(N(CC(=O)NC2CCCCC2)S(=O)(=O)c2cccnc2)cc1 | 1.7 | -0.6 | -0.7 | -2.0 | -0.31
CC(C)C(c1nnnn1C1CCCC1)N1CCCc2ccccc21 (stereo unspecified) | 10.1 | 4.9 | 14.3 | 32.5* | 0.54
Cn1c(C(=O)NCCCN2CCCC2=O)cc2c(=O)n(C)c3ccccc3c21 | -0.3 | 3.8 | 1.1 | 0.8 | -0.05
Cc1ccc(CN(C(=O)Cn2nnc3ccccc32)C(C(=O)NCc2ccco2)c2cccs2)cc1 (stereo unspecified) | 3.6 | 23.3* | 5.9 | 11.9 | 0.56
COc1ccc(OC)c(NS(=O)(=O)Cc2ccccc2)c1 | 12.2 | 2.5 | 72.9* | 7.5 | -0.38
CCCCC(=O)Nc1ccc(NC(=O)c2ccccc2OC)cn1 | 2.7 | 1.4 | 7.7 | -2.5 | -0.66
CCCCN(CC)CCNC(=O)C1c2cc(OC)c(OC)cc2C(=O)N2CCc3ccccc3C12 (stereo unspecified) | 5.3 | -1.5 | 20.3 | 2.3 | -1.52
CCOC(=O)c1ccccc1NC(=O)CSc1nc2ccccc2n1CC(=O)N1CCCC1 | -0.4 | 4.7 | 19.4 | 7.5 | -0.53
CCN1CCN(CNC(=O)c2cnccn2)CC1 | 3.4 | -5.0 | / | -0.1 | -4.83*
CCSc1nc2ccccc2n1CC(=O)N1CCCCC1 | 0.7 | 49.1 | 56.0* | 54.8 | 0.91
COc1ccc(S(=O)(=O)n2nc(OC(=O)c3ccco3)cc2N)cc1 | 78.2* | 67.5* | 14.5 | 15.9 | -7.66*
CC(C(=O)N(C)C)N(C#N)c1nc(N(C)C)nc(N(C)C)n1 (stereo unspecified) | -2.1 | / | 7.0 | / | 0.41
CCS(=O)(=O)N1Cc2ccccc2CC1C(=O)N1CCN(c2cccc(C)c2C)CC1 (stereo unspecified) | 0.4 | 2.0 | 7.2 | -4.8 | -3.14*
COc1ccc(S(=O)(=O)n2nc(OC(=O)c3ccccc3)cc2N)cc1 | 39.1* | 29.1* | -0.6 | 13.8 | -6.36*
CCOC(=O)CSc1nnc(Cc2ccccc2)n1Cc1ccco1 | 5.7 | -2.7 | 92.3* | -3.8 | -0.55
O=C(c1cc2nc3c(c(C(F)(F)F)n2n1)CCc1ccccc1-3)N1CCN2CCCC2C1 (stereo unspecified) | 0.1 | 1.7 | 13.7 | 5.5 | -0.35
CN(C1CCCCC1)S(=O)(=O)c1ccc(Cl)c(C(=O)O)c1 | 7.3 | 1.0 | 48.3* | 17.2 | 0.99
O=C1c2ccccc2C(O)(Cc2ccccc2)N1C1CCCCC1 (stereo unspecified) | 8.6 | 2.9 | 104.5* | -0.6 | -0.37
CN(C(=O)COc1cc(=O)n(C)c2ccccc12)c1cccc(Cl)c1 | 0.5 | 3.1 | / | -6.4 | 0.07
COc1ccc(C(=O)CSc2nnc(-c3ccc(C)cc3)o2)cc1 | 0.2 | 2.6 | 5.1 | 5.1 | -4.12*
COc1ccc(S(=O)(=O)n2nc(OC(=O)c3cccs3)cc2N)cc1 | 76.0* | 68.4* | -3.5 | -0.1 | -5.56*
CCCn1c(N)c(Sc2ccc(Cl)cc2)c(=O)n(CCC)c1=O | 3.4 | 2.4 | -1.1 | -9.1 | -0.57
CCN1CCN(c2cc(C)c3cc(NC(=O)c4cnccn4)ccc3n2)CC1 | 0.4 | 6.4 | 0.7 | -1.6 | 0.21
CCc1nc(N)c(C#N)c(-c2cccn2C)c1C | / | / | / | / | -6.79*
SMILES | CatB block | CatB mixtures | CatL inh | CatS inh | WNV protease inh
O=C(c1ccco1)N1CCN(S(=O)(=O)c2ccc(Oc3ccccc3)cc2)CC1 | 4.4 | 39.9 | 25.5 | / | 1.58
Cc1cc(OC(=O)c2ccccc2)n(CCC#N)n1 | 7.9 | 19.1 | 4.0 | 13.9 | -11.4*
CN(CCNC(=O)c1cc2c(=O)n(C)c3ccccc3c2n1C)Cc1ccccc1 | 3.6 | 1.1 | / | 71.5* | -0.65
COc1ccc(S(=O)(=O)n2nc(OC(=O)c3ccc(C)cc3)cc2N)cc1 | 48.7* | 31.7* | -2.9 | -4.6 | -0.72
CCN1C(=O)c2cccc3c(S(=O)(=O)Nc4c(C)n(C)n(-c5ccccc5)c4=O)ccc1c23 | 2.7 | 5.6 | -0.6 | -5.9 | -0.95
CC1CCCCN1CCNC(=O)c1cc2c(=O)n(C)c3ccccc3c2n1C (stereo unspecified) | 1.9 | -1.3 | 7.0 | 11.4 | -0.61
CC(=O)N1CCc2cc(S(=O)(=O)NC(CC(C)C)C(=O)Nc3ccc4c(c3)OCCO4)ccc21 (stereo unspecified) | 4.1 | 0.7 | 3.4 | -2.6 | 0.23
Cc1ccc(S(=O)(=O)NCCC(=O)NCCN2CCCCCC2)cc1 | -3.4 | 4.9 | 63.7* | 23.5 | 1.14
CCN(CC)CC(=O)Nc1cc(C)c2c(=O)oc3ccccc3c2n1 | -3.6 | -4.5 | / | -2.5 | 1.07
COc1ccc(OC)c(S(=O)(=O)NCc2ccccc2)c1 | 0.0 | -1.9 | 20.7 | 0.0 | 0.31
CC(C)NC(=O)C1CCN(C(=O)c2cc3sccc3n2Cc2ccc(F)cc2)CC1 | -0.1 | 2.7 | -3.9 | -2.8 | -0.19
CC(C)C(c1nnnn1C1CCCC1)N1CCc2ccccc21 (stereo unspecified) | -0.5 | 2.1 | 16.2 | -4.2 | 1.28
COC(=O)CCN1CCC(C(N)=O)CC1 | 4.0 | 2.8 | 1.5 | 10.8 | -0.2
COc1ccc(CC(NC(C)=O)C(=O)NC2CCN(S(=O)(=O)c3ccccc3)CC2)cc1OC (stereo unspecified) | -8.3 | 2.4 | -4.5 | -1.4 | -0.61
COc1ccccc1N1CCN(C(=O)CSc2nc3ccccc3c(=O)n2CC2CCCO2)CC1 (stereo unspecified) | 2.5 | 3.2 | 6.4 | -2.7 | -0.15
Cc1ccc(N(CC(=O)NC2CCC(C)CC2)S(=O)(=O)c2cccnc2)cc1 (stereo unspecified) | 7.1 | 33.6 | 71.8* | 3.9 | 2.14
CCCn1c(SCC(=O)Nc2ccc3c(c2)OCCO3)nnc1-c1ccco1 | 5.2 | 3.5 | -4.9 | -0.3 | -3.87*
COc1ccc(S(=O)(=O)n2nc(OC(=O)c3ccccc3Br)cc2N)cc1 | 3.0 | -1.6 | -8.4 | -21.6 | -4.23*
CCN1CCN(C(=O)C2c3cc(OC)c(OC)cc3C(=O)N3CCc4ccccc4C23)CC1 (stereo unspecified) | 1.9 | 2.3 | 10.0 | -4.9 | -3.25*
Cn1c(C(=O)N2CCN(Cc3ccccc3)CC2)cc2c(=O)n(C)c3ccccc3c21 | -0.8 | 1.4 | 17.7 | 51.4* | -0.07
Cc1cnc(-c2nnc(N(C)C(=O)c3ccncc3)s2)cn1 | -6.7 | 3.7 | -16.5 | -4.9 | -0.74
CC(C(=O)Nc1nccs1)N1C(=O)C2CC=CCC2C1=O (stereo unspecified) | 0.1 | -6.8 | 8.6 | 11.6 | 0.67
CNc1nc2sc3c(c2c(=O)n1C)CC(C)(C)SC3 | 3.3 | -1.2 | -20.5 | 9.4 | -7.01*
CCSc1nc(-c2cccs2)nc2c1c(=O)n(C)c(=O)n2C | -3.0 | 1.2 | -1.6 | 7.5 | -0.21
Nc1nonc1-c1nc2ccccc2n1CC(=O)N1CCCCC1 | 81.2* | 86.1* | 66.2* | 40.3 | 0.43
C[C@]12C=CC(=O)C=C1CC[C@H]1[C@@H]3C[C@@H](O)[C@](O)(C(=O)CO)[C@@]3(C)C[C@H](O)[C@@]12F | / | 5.5 | 94.2* | -3.2 | -0.01
CCOC(=O)C(C(=O)OCC)N(C#N)c1nc(SC)nc(N(C)C)n1 | 26.8* | / | 78.4* | / | 2.01
